# Measurements from paper PMC5540273 (PLoS ONE, 2017).
# Assays:
# Conditions in all cases: concentration: 1 μM, replicates: in singlicate; n = 1
# VRK2 = test system: VRK2
# WEE1 = test system: WEE1
# WEE2 = test system: WEE2
# WNK1 = test system: WNK1
# WNK2 = test system: WNK2
# WNK3 = test system: WNK3
# WNK4 = test system: WNK4
# YANK1 = test system: T1, YANK1
# T1 construct: gene STK32A
# YANK2 = test system: T2, YANK2
# T2 construct: gene STK32B
# YANK3 = test system: T3, YANK3
# T3 construct: gene STK32C
# YES = test system: T4, YES
# T4 construct: gene YES1
# YSK1 = test system: T5, YSK1
# T5 construct: gene STK25
# YSK4 = test system: T6, YSK4
# T6 construct: gene MAP3K19
# ZAK = test system: ZAK
# ZAP70 = test system: ZAP70
# p38-alpha = test system: T7, p38-alpha
# T7 construct: gene MAPK14
# p38-beta = test system: T8, p38-beta
# T8 construct: gene MAPK11
# p38-delta = test system: p38-delta
# p38-gamma = test system: T9, p38-gamma
# T9 construct: gene MAPK12
# 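Further: KINOMEscan kinase panel screen.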
Compound,%Inh (VRK2),%Inh (WEE1),%Inh (WEE2),%Inh (WNK1),%Inh (WNK2),%Inh (WNK3),%Inh (WNK4),%Inh (YANK1),%Inh (YANK2),%Inh (YANK3),%Inh (YES),%Inh (YSK1),%Inh (YSK4),%Inh (ZAK),%Inh (ZAP70),%Inh (p38-alpha),%Inh (p38-beta),%Inh (p38-delta),%Inh (p38-gamma)
Cc1cc(N2Cc3ccccc3C2)nc(Nc2ccc(S(=O)(=O)N3CCOCC3)cc2)n1.Cl [GSK1669917],0%,3%,0%,0%,7%,2%,10%,7%,0%,0%,5%,0%,0%,0%,0%,3%,0%,46%,3%
O=c1cc(N2CCOCC2)nc2n(Cc3cccc(Cl)c3Cl)ccn12 [GSK2286295],0%,3%,0%,0%,0%,0%,0%,16%,2%,0%,14%,8%,23%,6%,0%,0%,0%,40%,27%
O=C(Nc1n[nH]c2nc(-c3nccs3)c(Br)cc12)C1CC1 [SB-742251],0%,16%,7%,23%,2%,35%,51%,6%,0%,7%,16%,9%,95.4%,7%,0%,0%,0%,20%,0%
Nc1ncnc2[nH]c(-c3ccccc3)nc12 [AH5015],30%,0%,0%,10%,9%,13%,19%,98%,4%,9%,18%,0%,94.4%,33%,0%,0%,0%,6%,0%
Cc1ccc(NC(=O)Nc2cccc(Cl)c2)cc1-c1ccc(C(=O)Nc2ccncc2)cc1 [GSK1398468],0%,2%,21%,7%,0%,18%,24%,10%,0%,0%,13%,14%,92.3%,68%,20%,37%,3%,37%,0%
O=C(Nc1ccccc1)Nc1cccc(Oc2ccc3nccn3n2)c1,0%,0%,41%,0%,0%,0%,17%,0%,29%,0%,0%,0%,87%,35%,0%,0%,0%,0%,19%
CCCc1ccc(S(=O)(=O)NC2CCN(c3ccnc(Nc4ccc(F)cc4)n3)C2)cc1 (centres unmarked) [GSK1379715],7%,6%,0%,17%,0%,20%,4%,18%,0%,100%,22%,100%,31%,67%,0%,3%,0%,29%,0%
O=C1NC(=O)C(N2CCc3ccccc32)=C1c1ccccc1Cl [SB-373598],0%,6%,9%,0%,2%,22%,75%,13%,16%,20%,10%,0%,0%,17%,0%,0%,35%,6%,18%
Cl.NC(=O)c1cccc(Nc2nccc(Nc3ccc(Oc4cccc(Cl)c4)c(Cl)c3)n2)c1 [GW659008],0%,0%,12%,0%,0%,15%,0%,3%,2%,28%,54%,0%,0%,53%,0%,8%,0%,38%,0%
Fc1cc(Cl)ccc1Nc1ccnc2cc(-c3ccc(CN4CCCCC4)o3)ccc12 [GW560116],38%,0%,4%,0%,0%,34%,49%,0%,0%,0%,1%,17%,5%,0%,0%,36%,0%,40%,9%
Cn1ccc2ncnc(Oc3cccc(C(=O)Nc4ccccc4)c3)c21,0%,5%,0%,0%,0%,0%,0%,11%,1%,29%,1%,0%,1%,0%,0%,0%,6%,3%,0%
